Compound activity (PubChem BioAssay)
This is a sample that favours compounds with a hit; in the whole collection about 0.97% have one here.
Mtb BioA inh: M. tuberculosis BioA enzyme inhibitors, primary screen, biochemical, plate reader, single point, HTS; 7,8-diaminopelargonic acid synthase BioA (Mycobacterium tuberculosis); purified M. tuberculosis BioA enzyme; inhibition, % at 9.99 µM; hit rate 0.096% among 360,000; AID 602481, 2012; in the data active means inhibition above about 40%
TcdB GH inh: TcdB glycohydrolase inhibitors, primary screen, biochemical, single point, plate reader | hit rate 0.24% among 350,000 | TcdB glycohydrolase enzymatic assay | Toxin B (Clostridioides difficile), P18177 | inhibition, % at 9.99 µM; in the data active means inhibition above about 10%
FadD28 FP inh: inhibitors of FadD28 bisubstrate probe binding, primary screen, biochemical, fluorescence polarization, single point | inhibition, % at 12.5 µM | hit rate 0.22% among 360,000 | AID 588549, 2011; in the data active means inhibition above about 8.5%, passing the limit was not always enough
RecA intein inh: Mtb RecA intein splicing inhibitors, primary screen, biochemical, fluorescence, HTS; cell-free RecA intein splicing; inhibition, % (concentration not given with the values); hit rate 0.75% among 290,000; AID 2221, 2009; in the data active means inhibition above about 30%
Target sequence (P9WHJ3 whole entry, looked up): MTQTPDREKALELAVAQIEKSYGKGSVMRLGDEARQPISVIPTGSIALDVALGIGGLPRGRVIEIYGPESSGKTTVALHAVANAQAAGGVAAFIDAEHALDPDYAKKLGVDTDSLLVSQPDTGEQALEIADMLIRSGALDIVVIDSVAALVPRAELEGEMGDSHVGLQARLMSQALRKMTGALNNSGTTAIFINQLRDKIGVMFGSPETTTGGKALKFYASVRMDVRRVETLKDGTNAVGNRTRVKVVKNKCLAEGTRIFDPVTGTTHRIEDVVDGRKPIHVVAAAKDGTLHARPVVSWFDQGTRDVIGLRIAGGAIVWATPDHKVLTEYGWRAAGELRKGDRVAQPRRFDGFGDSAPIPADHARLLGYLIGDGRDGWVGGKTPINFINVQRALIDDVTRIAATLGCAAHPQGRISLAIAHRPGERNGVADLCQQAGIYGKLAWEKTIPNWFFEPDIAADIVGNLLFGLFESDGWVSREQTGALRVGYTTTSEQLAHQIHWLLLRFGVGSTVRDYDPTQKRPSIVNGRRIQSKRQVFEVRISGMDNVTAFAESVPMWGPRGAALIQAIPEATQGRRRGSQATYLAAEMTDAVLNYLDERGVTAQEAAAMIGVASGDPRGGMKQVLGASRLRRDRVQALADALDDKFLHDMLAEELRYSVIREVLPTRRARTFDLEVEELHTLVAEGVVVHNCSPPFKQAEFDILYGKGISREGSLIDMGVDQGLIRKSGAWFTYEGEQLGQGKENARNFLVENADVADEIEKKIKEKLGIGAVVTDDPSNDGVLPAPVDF
UGM FP inh: M. tuberculosis UGM enzyme inhibitors, primary screen, biochemical, fluorescence polarization, single point; UDP-galactopyranose mutase (Mycobacterium tuberculosis (strain ATCC 25618 / H37Rv)), …; purified UGM, fluorescence polarization probe displacement; inhibition, % at 10 µM; hit rate 0.06% among 320,000; AID 504406, 2011; in the data active means inhibition above about 10%, passing the limit was not always enough
Rv3671c inh: Rv3671c serine protease inhibitors, primary screen, biochemical, fluorescence polarization, M. tuberculosis H37Rv; P9WHR9; inhibition, % at 5.96 µM; hit rate 0.048% among 320,000; AID 2606, 2010; in the data active means inhibition above about 38%;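 further: extracellular domain of Rv3671c used as enzyme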
A number is an active result; n = inactive; x = no result shown.

SMILES	Mtb BioA inh	TcdB GH inh	FadD28 FP inh	RecA intein inh	UGM FP inh	Rv3671c inh
O=C(CCCN1C(=O)/C(=C\c2cccs2)SC1=S)Nc1ccc(C(=O)O)cc1	n	n	n	n	n	n
CC(C)C#Cc1ccc2c(c1)O[C@@H](CN(C)C(=O)c1ccccn1)[C@@H](C)CN([C@@H](C)CO)S2(=O)=O	n	n	x	x	x	x
COCC(=O)N1C[C@H](C)[C@@H](OC)CN(C)C(=O)c2cc(NC(=O)c3ccc(OC)cc3)ccc2OC[C@@H]1C	n	n	x	x	x	x
COc1cccc(-c2ccc([C@@H]3[C@H]4CN(C(=O)C5CC5)CC(=O)N4[C@H]3CO)cc2)c1	x	n	x	x	x	x
CN1C(=O)c2cc(NC(=O)C3CCCC3)ccc2OC[C@@H]2O[C@H](CC(=O)NCc3ccccc3F)CC[C@@H]21	x	n	x	x	x	x
CC1(C)CC(=O)C2=C(C1)c1c(ccc3ccccc13)NC2c1cc([N+](=O)[O-])cc([N+](=O)[O-])c1O (stereo unspecified)	x	n	31.9	n	n	n
O=C(CCl)Nc1sccc1C(=O)c1ccccc1	n	n	n	57	n	n
COc1ccc(CN2C(=O)NC(=O)/C(=C/c3ccc([N+](=O)[O-])s3)C2=O)cc1	n	n	33.4	n	n	n
O=C(C[C@@H]1CC[C@@H]2[C@H](COC[C@H](O)CN2S(=O)(=O)c2cccc(Cl)c2)O1)N1CCCCC1	n	x	x	x	x	x
O=c1/c(=C\c2cc([N+](=O)[O-])cc([N+](=O)[O-])c2O)sc2nc3ccccc3n12	n	x	23	x	n	n
CN1CCN(CC(=O)Nc2cc(N(C)C)nc3ccccc23)CC1	x	12.8	n	n	n	n
CCCCCCn1c(N2CCC(C(N)=O)CC2)nc2c1c(=O)[nH]c(=O)n2C	n	x	n	n	n	n
CC(=O)Nc1cccc(NC(=O)CSc2ncc(C(=O)Nc3ccc(F)cc3)c(=O)n2C)c1	n	n	n	n	n	n
Cc1noc(C)c1S(=O)(=O)Nc1ccc2c(c1)CC(=O)N([C@@H](C)CO)C[C@@H](C)[C@H](CN(C)S(=O)(=O)c1cn(C)cn1)O2	n	n	x	x	x	x
C[C@H](CO)N1C[C@H](C)[C@H](CN(C)Cc2ccc(C(=O)Nc3ccccc3N)cc2)Oc2ccc(NS(=O)(=O)c3cn(C)cn3)cc2C1=O	n	n	x	x	x	x
CCNC(=O)C[C@H]1CC[C@@H]2[C@@H](COc3ccc(NC(=O)c4cccc(OC)c4)cc3C(=O)N2C)O1	n	10	x	x	x	x
CCOC(=O)/C=c1/s/c(=C/c2ccc3cc(OC)ccc3c2)c(=O)n1CC(=O)NCC1CCCO1 (stereo unspecified)	x	12	n	x	x	x
COCC(=O)Nc1ccc2c(c1)OC[C@H](C)N(C(=O)NC(C)C)C[C@H](C)[C@@H](OC)CN(C)C2=O	x	n	x	x	x	x
CCNC(=O)[C@@H]1[C@@H](CO)[C@@H]2Cn3c(ccc(-c4ccc(OC)cc4)c3=O)[C@@H]2N1Cc1ccccc1	n	n	x	x	x	x
O=C1C2C=C(I)[C@H](C[C@@H]2OCCCCCCO)[C@@]12CO2	n	n	x	x	x	x
CCNC(=O)[C@H]1[C@H](CO)[C@H]2Cn3c(ccc(C4=CCCC4)c3=O)[C@@H]1N2Cc1ccncc1	n	n	x	x	x	x
O=C(O)CSCC(=O)Nc1ccc(Cl)cc1C(F)(F)F	x	n	n	n	n	n
CCCCCCCCCCCCCCCC[n+]1ccccc1	n	n	31.8	x	x	x
O=C(N/N=C/c1ccncc1)NC12CC3CC(CC(C3)C1)C2	n	n	n	n	n	n
COc1ccc(C2=CC3=C(Br)C(=O)C(C)(OC(=O)C4CCCC4)C(=O)C3=CO2)cc1 (stereo unspecified)	n	x	11	n	n	n
SMILES	Mtb BioA inh	TcdB GH inh	FadD28 FP inh	RecA intein inh	UGM FP inh	Rv3671c inh
O=C(CCCN1C(=O)/C(=C\c2cccs2)SC1=S)Nc1ccc(O)cc1C(=O)O	n	n	n	32	n	n
CCOc1ccccc1Nc1nnc(Cc2ccccc2Cl)c(=O)[nH]1	n	x	n	30.9	n	n
COc1cc([N+](=O)[O-])cc(/C=C2/SC(=S)N(Cc3ccccc3)C2=O)c1O	n	n	47	n	n	n
C#CCOCCOCCOCCNc1nc(N2CCN(C(=O)CCCCCCCCCCNC(=O)[C@@H](CCSC)n3cc(CCO)nn3)CC2)nc(N2CCN(C(=O)CCCCCCCCCCNC(=O)[C@H](CCCN=C(N)N)n3cc(C[C@@H](C)CC)nn3)CC2)n1	n	x	11.5	x	n	n
CCC(=O)Nc1ccc2c(c1)C(=O)N(C)[C@H]1CC[C@@H](CC(=O)N3CCCCC3)O[C@H]1CO2	n	x	x	x	x	x
Cc1ccc(S(=O)(=O)Oc2ccccc2/C=C2\SC(=O)NC2=O)cc1	x	10.6	n	n	n	n
CCCCCn1c(N)c(C(=O)NCCN2CCOCC2)c2nc3ccccc3nc21	n	x	n	n	n	n
COC(=O)/C(=C1/Oc2cc(C)oc(=O)c2S1)C(F)(F)F	n	n	n	44.1	n	n
COc1ccc2c3c(n(C)c2c1)[C@H](CO)NCC31CN(C(=O)Nc2ccc(F)cc2F)C1	x	n	x	x	x	x
O=c1c(C=NCCCn2ccnc2)c(-c2ccccc2)[nH]n1-c1nc2ccccc2s1	x	x	n	n	n	n
CCCCc1oc2ccccc2c1C(=O)c1cc(I)c(OCCN(CC)CC)c(I)c1	n	n	n	38	n	n
C[C@H](CO)N1C[C@H](C)[C@H](CN(C)C(=O)Nc2ccc3c(c2)OCO3)OCCCC[C@H](C)Oc2ccc(NS(=O)(=O)c3ccc(Cl)cc3)cc2C1=O	n	n	x	x	x	x
CCOC(=O)Cn1c(C(F)(F)F)nc2nc(Cl)c(Cl)nc21	x	12	n	x	x	x
O=C(C[C@@H]1CC[C@@H]2[C@H](COC[C@@H](O)CN2C(=O)Nc2ccc(C(F)(F)F)cc2)O1)NC1Cc2ccccc2C1	n	n	x	x	x	x
C[C@@H]1CN([C@H](C)CO)C(=O)c2cc(NS(=O)(=O)c3cccs3)ccc2O[C@H]1CN(C)C(=O)Nc1ccccc1	n	n	x	x	x	x
CN(C)CC(=O)Nc1ccc2c(c1)[C@@H]1C[C@@H](CC(=O)N3CCOCC3)O[C@@H](CO)[C@@H]1O2	n	x	x	x	x	x
O=C(CCCN1C(=O)/C(=C/c2ccco2)SC1=S)Nc1cccc(C(=O)O)c1	x	n	18	n	n	n
C[C@H](CO)N1C[C@H](C)[C@@H](CN(C)C(=O)c2ccc3c(c2)OCO3)Oc2ncc(C3=CCCCC3)cc2C1=O	n	n	x	x	x	x
COc1cccc(C(=O)Nc2ccc3c(c2)C(=O)N(C)C[C@H](OC)[C@@H](C)CN[C@H](C)CO3)c1	n	n	x	x	x	x
CC(C)(C)n1nnnc1C(c1cccs1)N(Cc1cccnc1)Cc1ccccc1Cl (stereo unspecified)	n	x	n	35	n	n
ClCC(CNCc1ccccc1)c1ccccc1 (stereo unspecified)	n	12	n	x	x	x
Cc1c(Cl)cccc1NC(=S)/C(=C(\[O-])c1ccc(Cl)s1)[n+]1ccccc1	x	x	n	37	n	n
Cc1ccc(-c2csc3nc[nH]c(=O)c23)c(C)c1	n	n	n	n	n	n
CCC(C)N(CC(=O)Nc1cccc(C)c1C)C(=O)CCl (stereo unspecified)	x	x	n	43	n	n
O=C(O)c1ccc(NC2=C/C(=N/S(=O)(=O)c3cccs3)c3ccccc3C2=O)cc1	n	n	n	x	x	x
